Values joined by “and” are separate entries in the source; they are usually repeats but may differ in a detail not shown here. Equal entries are not always repeated. Records with an inconclusive call do not appear. A call without a number means that no potency is given here. The source holds several records for some structures; these can differ, active in one and inactive in another. Active and inactive are the calls of the source. Unless noted, calls follow the shape of the full dose curve.
What was measured:
[1] = Nuclear factor erythroid 2-related factor 2/antioxidant responsive element (Nrf2/ARE) small molecule agonists: qHTS cell viability counter screen in human keratinocytes (AID 1919968; active = well fitted curve in the direction sought with a large enough effect in the repeat runs; an effect the other way counts as inactive or inconclusive; also: nearly all actives have a fitted effect of over 55% in size)
Summary of the method: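 Cells of the KeratinoSens line were plated at 1,500 per well and left for 5 h before compound transfer from DMSO stocks. After a 23 h incubation (37 C, 5% CO2), CellTiter-Fluor was added. Signal was taken as fluorescence intensity 1 h later.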

[2] = Nuclear factor erythroid 2-related factor 2/antioxidant responsive element (Nrf2/ARE) small molecule agonists: luciferase reporter gene qHTS assay in human keratinocytes (AID 1919969); also: nearly all actives have a fitted effect of over 35% in size; also: potency is read from the fitted curve at half-maximal effect
[3] = biological target: Gonadotropin-releasing hormone receptor (Homo sapiens) (UniProt P30968); experiment: Human gonadotropin-releasing hormone receptor (GnRHR) small molecule agonists, calcium flux assay in GnRHR-HEK293 cells (AID 1920063); also: nearly all actives have a fitted effect of over 35% in size
Summary of the method: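 Compounds dissolved in DMSO are pin-transferred onto dye-loaded GnRHR-HEK293 cells, which were seeded 18 h before at 37 C/5% CO2. Calcium signal is read as fluorescence intensity at 1 s intervals for 3 min.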

[4] = biological target: KiSS-1 receptor (Homo sapiens) (UniProt Q969F8); experiment: Human kisspeptin (KISS1R) small molecule agonists, calcium flux assay in KISS1R-HEK293 cells (AID 1920064; active = well fitted curve in the direction sought with a large enough effect in the repeat runs; an effect the other way counts as inactive or inconclusive)
Summary of the method: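 Cell line: HEK293, stable human KISS1R. Dye loading 1 h at 37 C after 18 h culture. Read: kinetic fluorescence, 480/540 nm, 3 min at 1 s intervals.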

[5] = G protein-coupled receptor (GPCR) small molecule agonists, calcium flux assay: HEK293 wild type cell line counter screen (AID 1920065)
Summary of the method: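 Tox21 10K compounds, 15 concentrations each in triplicate, pin-transferred in DMSO onto dye-loaded cells; kinetic read at 480/540 nm for 3 min, 1 s intervals.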

[6] = p53 small molecule agonists, cell-based qHTS assay with human liver microsomes (AID 1963577)
Summary of the method: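 Compounds act here after metabolic activation: human liver microsomes and NADPH, both at 0.5 mg/mL final, were co-added to p53RE-bla cells. Incubation ran 16 h at 37 C, followed by LiveBLAzer detection.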

[7] = p53 small molecule agonists, cell-based qHTS assay with rat liver microsomes (AID 1963578)
Summary of the method: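 Read-out is beta-lactamase reporter fluorescence (LiveBLAzer, 2 h, room temperature, dark) in p53RE-bla cells treated 16 h at 37 C with compound, rat liver microsomes and NADPH, both 0.5 mg/mL final.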

[8] = p53 small molecule agonists, cell-based qHTS assay with human liver microsomes: qHTS cell viability counter screen (AID 1963579); also: nearly all actives have a fitted effect of over 45% in size; also: potency is read from the fitted curve at half-maximal effect
Summary of the method: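 Cells carrying the p53 response-element beta-lactamase reporter are treated for 16 h at 37 C with test compounds in the presence of human liver microsomes and NADPH (both 0.5 mg/mL final); ATP-based CellTiter-Glo luminescence then reports viability.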

[9] = p53 small molecule agonists, cell-based qHTS assay with rat liver microsomes: qHTS cell viability counter screen (AID 1963580); also: nearly all actives have a fitted effect of over 45% in size
Summary of the method: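 Luminescent ATP readout (CellTiter-Glo, 30 min at room temperature) reports viability of p53RE-bla HCT-116 cells after 16 h at 37 C with test compounds under metabolic activation by rat liver microsomes and NADPH at 0.5 mg/mL final each.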

[10] = p53 small molecule agonists, cell-based qHTS assay: qHTS cell viability counter screen (AID 1963581); also: nearly all actives have a fitted effect of over 45% in size
Summary of the method: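 ATP content measured by luminescence in HCT-116 p53RE-bla cells treated 16 h at 37 C, same wells as the reporter screen.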

[11] = p53 small molecule agonists, cell-based qHTS assay (AID 1963582; active = well fitted activation curve with a large enough effect in the signal ratio in the repeat runs, not every such curve was filed as active; the % refers to the signal ratio)
Summary of the method: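 16 h compound exposure (37 C) of p53 response element–bla cells, preceded by 5 h recovery at 37 C/5% CO2; read-out via LiveBLAzer B/G FRET substrate, 2 h RT, fluorescence intensity.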

[12] = biological target: 5-hydroxytryptamine receptor 2A (Homo sapiens) (UniProt P28223); experiment: 5-hydroxytryptamine receptor 2A (HTR2A) small molecule antagonists, cell-based qHTS assay (AID 1963586); also: nearly all actives have a fitted effect of over 45% in size
Summary of the method: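 CHO cells stably expressing human HTR2A were plated for 18 h at 37 C, then loaded with calcium dye for 1 h. Compounds were preincubated 5 min at room temperature before DOI (4 nM solution) was added. Kinetic fluorescence was read for 3 min.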

[13] = biological target: 5-hydroxytryptamine receptor 2A (Homo sapiens) (UniProt P28223); experiment: 5-hydroxytryptamine receptor 2A (HTR2A) small molecule agonists, cell-based qHTS assay (AID 1963587); also: nearly all actives have a fitted effect of over 30% in size; also: potency is read from the fitted curve at half-maximal effect
Summary of the method: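 HTR2A-CHO cells, plated 18 h at 37 C/5% CO2, dye-loaded 1 h at 37 C; compounds in DMSO added by pin tool (agonist mode). Intracellular calcium flux read as kinetic fluorescence on FDSS over 2 min at 1 s intervals.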

[14] = biological target: Muscarinic acetylcholine receptor M1 (Homo sapiens) (UniProt P11229); experiment: Cholinergic receptor muscarinic 1 (CHRM1) small molecule antagonists, cell-based qHTS assay (AID 1963588); also: nearly all actives have a fitted effect of over 40% in size
Summary of the method: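 Compounds were tested at 15 concentrations in three independent runs. Dye-loaded CHRM1-CHO cells were exposed 5 min at room temperature before stimulation by acetylcholine added at 50nM. Intracellular calcium was read kinetically on FDSS for 3 min.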

[15] = biological target: Muscarinic acetylcholine receptor M1 (Homo sapiens) (UniProt P11229); experiment: Cholinergic receptor muscarinic 1 (CHRM1) small molecule agonists, cell-based qHTS assay (AID 1963589); also: nearly all actives have a fitted effect of over 35% in size
Summary of the method: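 Homogeneous fluorescence calcium flux, agonist mode. Human M1-expressing CHO cells; compound dosed at 15 concentrations, three independent runs; signal sampled every 1 sec.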

[16] = cAMP Responsive Elements (CRE) small molecule antagonists, cell-based qHTS assay (AID 1963591; active = well fitted inhibition curve with a large enough effect in the signal ratio in the repeat runs, not every such curve was filed as active; the % refers to the signal ratio)
Summary of the method: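 First, CRE-bla HEK293T cells settled 18 h at 37 C. Next, compound and 0.25 uM final NKH477 were applied for 3 h. Last, LiveBLAzer B/G substrate was loaded for 2 h at room temperature.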

[17] = biological target: Beta-2 adrenergic receptor (Homo sapiens) (UniProt P07550); experiment: Adrenergic beta2 receptor (ADRB2) small molecule antagonists, cell-based qHTS assay (AID 1963592); also: series mostly up to about 92 µM; nearly all actives have a fitted effect of over 50% in size
Summary of the method: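 Assay format: CHO-ADRB2 cells, 18-20hr seeding at 37C/5% CO2, then compound plus 1nM isoproterenol agonist mix for 0.5hr RT. Homogeneous time-resolved fluorescence cAMP detection after 1hr, expressed as 665/615 nm ratio.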

[18] = biological target: D(2) dopamine receptor (Homo sapiens) (UniProt P14416); experiment: Dopamine D2 receptor (DRD2) small molecule agonists, cell-based qHTS assay (AID 1963594); also: nearly all actives have a fitted effect of over 35% in size
Summary of the method: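 HEK293 cells stably expressing DRD2 were cultured 24 h at 37 C, then given Ro20-1724 (0.1 mM final) and compounds for 10 min at room temperature. NKH477 (200nM) was then added for 30 min. cAMP was read by HTRF.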

[19] = biological target: D(2) dopamine receptor (Homo sapiens) (UniProt P14416); experiment: Dopamine D2 receptor (DRD2) small molecule antagonists, cell-based qHTS assay (AID 1963595; active = well fitted inhibition curve with a large enough effect in the signal ratio in the repeat runs, with a control signal flat; the % refers to the signal ratio)
Summary of the method: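 Cells were plated and grown for 24 h at 37 °C. Ro20-1724 (0.1 mM final) went in first, then compound for 10 min. NKH477 (200 nM) with quinpirole (12 nM) followed for 30 min at RT, then HTRF detection reagents for 1 h.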

[20] = cAMP Responsive Elements (CRE) small molecule agonists, cell-based qHTS assay (AID 1963590)
Summary of the method: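 HEK 293T cells stably bearing CRE-bla were plated at 2,000 cells per well and rested 18 h. Compounds, positive controls or DMSO were added for 3 h at 37 C. LiveBLAzer B/G substrate was then loaded for 2 h at room temperature.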

Chain of Gonadotropin-releasing hormone receptor (Homo sapiens) (P30968 whole entry, looked up): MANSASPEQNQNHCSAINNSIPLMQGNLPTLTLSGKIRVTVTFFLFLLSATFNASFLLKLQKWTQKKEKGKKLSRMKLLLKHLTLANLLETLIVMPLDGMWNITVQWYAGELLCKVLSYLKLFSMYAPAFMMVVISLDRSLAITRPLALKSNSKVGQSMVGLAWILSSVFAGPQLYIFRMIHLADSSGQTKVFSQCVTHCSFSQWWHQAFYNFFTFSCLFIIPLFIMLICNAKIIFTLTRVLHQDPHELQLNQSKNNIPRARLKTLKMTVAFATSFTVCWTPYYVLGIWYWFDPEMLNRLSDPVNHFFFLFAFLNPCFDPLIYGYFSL
Chain of KiSS-1 receptor (Homo sapiens) (Q969F8 whole entry, looked up): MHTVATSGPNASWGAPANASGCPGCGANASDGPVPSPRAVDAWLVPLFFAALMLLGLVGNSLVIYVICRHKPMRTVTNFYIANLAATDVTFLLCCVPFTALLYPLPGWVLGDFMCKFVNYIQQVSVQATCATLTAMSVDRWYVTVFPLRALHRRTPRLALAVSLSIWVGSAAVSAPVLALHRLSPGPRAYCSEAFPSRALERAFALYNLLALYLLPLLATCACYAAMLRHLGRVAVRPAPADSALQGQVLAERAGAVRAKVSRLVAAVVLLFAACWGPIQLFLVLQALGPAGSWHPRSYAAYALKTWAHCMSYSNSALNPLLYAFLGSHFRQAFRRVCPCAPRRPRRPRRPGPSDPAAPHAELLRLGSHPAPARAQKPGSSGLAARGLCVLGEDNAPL
Chain of Beta-2 adrenergic receptor (Homo sapiens) (P07550 whole entry, looked up): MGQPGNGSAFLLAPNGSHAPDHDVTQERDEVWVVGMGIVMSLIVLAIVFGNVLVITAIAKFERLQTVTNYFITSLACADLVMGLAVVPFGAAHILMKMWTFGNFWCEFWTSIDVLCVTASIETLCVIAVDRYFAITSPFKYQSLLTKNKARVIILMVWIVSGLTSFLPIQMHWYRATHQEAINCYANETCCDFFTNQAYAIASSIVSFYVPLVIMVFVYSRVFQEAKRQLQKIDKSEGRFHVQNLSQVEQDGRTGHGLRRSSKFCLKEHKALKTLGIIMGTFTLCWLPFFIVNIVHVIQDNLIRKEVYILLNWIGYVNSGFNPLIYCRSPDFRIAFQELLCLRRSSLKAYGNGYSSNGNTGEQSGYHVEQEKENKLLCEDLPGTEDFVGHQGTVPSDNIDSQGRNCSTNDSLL
Chain of D(2) dopamine receptor (Homo sapiens) (P14416 whole entry, looked up): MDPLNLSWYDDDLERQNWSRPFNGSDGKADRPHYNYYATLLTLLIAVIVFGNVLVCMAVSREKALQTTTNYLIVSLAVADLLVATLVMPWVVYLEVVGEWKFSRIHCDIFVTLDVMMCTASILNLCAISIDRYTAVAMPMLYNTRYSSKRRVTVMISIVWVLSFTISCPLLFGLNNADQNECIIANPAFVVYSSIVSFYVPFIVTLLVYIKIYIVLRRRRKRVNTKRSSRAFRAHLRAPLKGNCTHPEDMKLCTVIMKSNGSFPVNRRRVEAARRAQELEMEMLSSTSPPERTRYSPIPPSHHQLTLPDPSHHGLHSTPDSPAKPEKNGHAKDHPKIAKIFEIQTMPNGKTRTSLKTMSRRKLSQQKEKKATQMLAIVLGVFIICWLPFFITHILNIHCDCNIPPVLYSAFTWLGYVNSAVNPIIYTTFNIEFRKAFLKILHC
Chain of 5-hydroxytryptamine receptor 2A (Homo sapiens) (P28223 whole entry, looked up): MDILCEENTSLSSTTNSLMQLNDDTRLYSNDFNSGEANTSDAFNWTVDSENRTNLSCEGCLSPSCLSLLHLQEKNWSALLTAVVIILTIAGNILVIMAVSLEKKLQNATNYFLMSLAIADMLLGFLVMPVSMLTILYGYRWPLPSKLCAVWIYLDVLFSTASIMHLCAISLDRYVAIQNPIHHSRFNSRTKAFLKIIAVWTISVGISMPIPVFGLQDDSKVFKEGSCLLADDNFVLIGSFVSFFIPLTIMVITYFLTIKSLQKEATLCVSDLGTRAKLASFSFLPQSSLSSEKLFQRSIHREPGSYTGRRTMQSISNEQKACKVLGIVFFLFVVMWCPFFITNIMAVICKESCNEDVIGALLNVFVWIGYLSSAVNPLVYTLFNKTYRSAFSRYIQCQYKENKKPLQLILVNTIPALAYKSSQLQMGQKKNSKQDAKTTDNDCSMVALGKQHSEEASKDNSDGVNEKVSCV
Chain of Muscarinic acetylcholine receptor M1 (Homo sapiens) (P11229 whole entry, looked up): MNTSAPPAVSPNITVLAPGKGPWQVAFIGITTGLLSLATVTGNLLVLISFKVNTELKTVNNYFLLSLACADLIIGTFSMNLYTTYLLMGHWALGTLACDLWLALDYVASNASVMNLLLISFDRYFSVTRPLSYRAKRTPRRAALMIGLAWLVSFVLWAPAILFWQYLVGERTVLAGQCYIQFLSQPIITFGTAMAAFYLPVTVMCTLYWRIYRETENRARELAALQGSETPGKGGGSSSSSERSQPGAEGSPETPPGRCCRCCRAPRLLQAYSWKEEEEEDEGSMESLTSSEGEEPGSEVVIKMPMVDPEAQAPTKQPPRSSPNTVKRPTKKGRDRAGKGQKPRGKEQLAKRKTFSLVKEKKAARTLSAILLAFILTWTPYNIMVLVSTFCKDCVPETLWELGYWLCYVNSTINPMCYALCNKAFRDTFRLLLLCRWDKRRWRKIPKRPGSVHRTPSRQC

Compound | Potency [1] | Potency [2] | Potency [3] | Potency [4] | Potency [5] | Potency [6] | Potency [7] | Potency [8] | Potency [9] | Potency [10] | Potency [11] | Potency [12] | Potency [13] | Potency [14] | Potency [15] | Potency [16] | Potency [17] | Potency [18] | Potency [19] | Potency [20]
CCCC[O][Al]([O]CCCC)[O]CCCC | inactive | inactive | inactive | inactive | inactive | inactive | inactive | inactive | inactive | inactive | inactive | inactive | inactive | inactive | inactive | inactive | inactive | inactive | inactive | 
CCC(=O)OC(C)(C)C1CC=C(C)CC1 (stereo not given) | inactive | inactive | inactive | inactive | inactive | inactive | inactive | inactive | inactive | inactive | inactive | inactive | inactive | inactive | inactive |  |  | inactive | inactive | 
NCCc1ccc(O)c(O)c1 | inactive | inactive | inactive | inactive | inactive | inactive | inactive | inactive | inactive | inactive | inactive | inactive | inactive and 6.01 µM (active) | inactive | inactive | inactive | inactive |  | inactive | 
NS(=O)(=O)c1cc2c(cc1Cl)NC(C1CC3C=CC1C3)NS2(=O)=O (stereo not given) | inactive | inactive | inactive | inactive | inactive | inactive | inactive | 3.97 µM (active) | inactive | inactive | inactive | inactive | inactive | inactive | inactive | inactive | inactive | inactive | inactive | 
COc1ccc2cccc(CCNC(C)=O)c2c1 | inactive | inactive | inactive | inactive | inactive | inactive | inactive | inactive | inactive | inactive | inactive | inactive | inactive | inactive |  | inactive | inactive | inactive | inactive | inactive
CC(C)(C)NC(N)=O | inactive | inactive | inactive | inactive | inactive | inactive | inactive | inactive | inactive | inactive | inactive | inactive | inactive | inactive |  | inactive | inactive | inactive | inactive | inactive
CCCCC/C=C/C=C/C=O | inactive | 61.1 µM (active) | inactive | inactive | inactive | inactive | inactive | inactive | inactive | inactive | inactive | inactive | inactive | inactive |  | inactive | inactive | inactive | inactive | inactive

— PubChem BioAssay (Tox21)
